# Source: PubChem BioAssay (National Center for Advancing Translational Sciences (NCATS))
# Shiga inhibitor: Shiga toxin inhibition | AID 2315 | 9.2% of 290,000 active | inhibition, % at 38.7 µM | Vero cells, Shiga toxin protein synthesis inhibition reporter; in the data active means inhibition mostly above about 28%, no sharp cut-off; inactive means mostly below about 43%; further: 0% is about no effect
# Pf growth 48h: P. falciparum growth inhibition at 48 hours (one generation); 5.9% of 310,000 active; Potency, µM (doses to about 28.7 µM), for the others: top-dose activity change, negative = inhibition, hits mostly inhibitors; P. falciparum luciferase growth in erythrocytes, 48 h; further: potency means the concentration at half of the fitted maximal effect; on the % scale 0 is the no-effect control and ±100 the full control effect
#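 A one-generation exposure of luciferase-tagged malaria parasites in RPMI 1640/Albumax erythrocyte culture, 37 C and 5% CO2. Inhibition is inferred from decreased luminescence after adding detection reagent.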
# Pf growth 96h: P. falciparum growth inhibition at 96 hour, primary screen for plastid delayed-death inhibitors; P. falciparum luciferase reporter growth, 96 h; 6.9% of 320,000 active; Potency, µM (highest dose often 28.7 µM), for inactives: at the top dose activity change, negative = inhibition, usual class: inhibitors; further: potency means the concentration at half of the fitted maximal effect; on the % scale 0 is the no-effect control and ±100 the full control effect
#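 96 h incubation, 37 C, 5% CO2, of luciferase-reporter P. falciparum-infected RBCs (2% hematocrit, 0.05% parasitemia final) with test compounds; endpoint luminescence.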
# HCV inh: inhibitors of hepatitis C virus infection. Huh7.5.1 HCVcc-Cre infection, luciferase reporter, 44 h. 3.4% of 340,000 active. Potency, µM (titrated, usually from 41.8 µM), inactives show at the top dose activity change, negative = inhibition, actives largely listed as inhibitors. AID 651820; further: potency means the concentration at half of the fitted maximal effect; on the % scale 0 is the no-effect control and ±100 the full control effect
#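 A cell-based infection assay in which seeded cells (1,000 per well) receive test compound after 4 h, are inoculated with HCVcc-Cre at approximately 0.5 moi, and are incubated 44 h before luminescence detection.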
# HCMV antiviral: inhibitors of human cytomegalovirus | HFF cells, HCMV-luciferase reporter, 72 h; hits give low values | activity change, negative = inhibition, % at 57.5 µM | 4.5% of 410,000 active; in the data active means activity change below about -60%; inconclusive means no clear call, values can overlap the other calls; inactive means above about -39%; further: on the % scale 0 is the no-effect control and ±100 the full control effect
#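 Cell-based, HFFs, 1000 cells/well, 16 h 37C; cpds in DMSO + HCMV-luc, MOI 1 PFU/cell; 72 h 37C; OneGlo luminescence after 5 min RT; norm. to buffer vs Salinomycin 10uM.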
# Cycloheximide cs: counter-screen hit for Shiga toxin inhibitors, cycloheximide; cell reporter, cycloheximide protein synthesis inhibition counterscreen; max response, %; 12% of 300,000 active; in the data active means max response mostly above about 13%, no sharp cut-off; inactive means mostly below about 14%; further: read at 38.3 µM for the half of the compounds with a filed dose; 0% is about no effect
# * = called active by the depositor; ? = inconclusive; . = no result shown; ! = not active in a repeat; [ ] = remark or other dose. This is a sample that favours compounds with a hit; in the whole collection about 21% have one here. Unless noted, the call rests on the fitted dose curve; in most records, active means well fitted inhibition curve with a large enough effect; inconclusive means small, poorly fitted or top-dose-only effect, or another doubt; inactive means no such curve, though single readings can be large or run the other way.
SMILES,Shiga inhibitor,Pf growth 48h,Pf growth 96h,HCV inh,HCMV antiviral,Cycloheximide cs
c1ccc(OCCOc2cccc3cccnc23)cc1,68*,50%,10µM*,-9%,9,33*
Cc1nc(Nc2ccccc2F)c2oc3ccccc3c2n1,69*,-20%[0.00184 µM],48%,?,49,32*
CCOC(=O)c1ncc2[nH]c3cccc(OC(C)C)c3c2c1C,9,.,.,.,.,11
Cn1c(/C=N/NC(=O)c2ccccc2)nc2ccccc21,75*,?,?,-14%,21,31*
COCCN(C(=O)COC(=O)CSc1ccc(Cl)cc1)c1c(N)n(CC(C)C)c(=O)[nH]c1=O,.,9%,10%,12%,-24,.
CCN(CC)C(=O)C(=O)Nc1ccc(OC)c(Cl)c1,49,17%,0%,3%,-35,11
Cc1nc(SCC(=O)Nc2cc(Cl)ccc2[N+](=O)[O-])nc(C)c1C,-13,2%,25%,10%,12,-1
CCCC(C)C(=O)Nc1ccc(S(=O)(=O)N2CCCC2)cc1 (stereo not given),2,-14%,?,17%,-3,-4
CN(C)c1oc(-c2ccccc2Cl)nc1S(=O)(=O)c1ccccc1,-6,.,6.6µM*,-13%,55,-6
Cc1cc(C)c(C#N)c(Sc2ccccc2N)n1,72*,?,?,?,33,32*
O=C(c1ccc2c(Cl)c3c(nc2c1)CCCC3)N1CCC(N2CCCCC2)CC1,-15,-2%,?,?,-60*,-4
COC(=O)[C@@H]1[C@@H](CO)[C@@H]2Cn3c(ccc(Br)c3=O)[C@@H]2N1CC1CCCC1,.,.,.,.,-11,.
COc1ccccc1NC(CC(=O)c1ccccc1)C(=O)OCC(=O)c1ccc(C)c(C)c1 (stereo not given),37*,148%,-14%,2%,159,40*
O=C(CC(c1ccccc1)c1ccccc1)Nc1ccncc1,-7,?,10µM*,-20%,-12,-2
Cc1cc(C)c(C#N)c(SCC(=O)C2CC2)n1,43*,19%,72%,2%,37,24*
CCCN(C(=O)CSc1nc(C2CC2)n(-c2ccccc2)n1)C1CCS(=O)(=O)C1 (stereo not given),.,-20%,-29%,9%,16,.
O=C(Nc1ccc(Cl)cc1)/C(=C/c1ccc([N+](=O)[O-])cc1)c1nc2ccccc2s1,115*,2.1µM*,1.5µM*,.,.,56*
Cc1ccc2c(CN3CCN(C(=O)c4ccc(Br)cc4)CC3)cc(=O)oc2c1,.,.,.,.,38,.
COc1ccc(OC)c(-c2oc3ccccc3c(=O)c2O)c1,-4,?,?,-29%,-29,-3
O=S(=O)(Nc1ccc(C(F)(F)F)cc1)c1cnc[nH]1,-13,6%,0%,7%,4,-5
CC(=O)Nc1ccc2nc(NC(=O)COc3ccc([N+](=O)[O-])cc3)sc2c1,-11,31%,-2%,6%,3,8
CCc1cccc(C)c1NC(=O)C1CCN(c2nnc(C)c3c(C)n(-c4ccccc4)nc23)CC1,.,.,.,.,-20,.
COc1ccc(C(=O)c2c[nH]c3ccccc23)cc1,65*,44%,?,?,72,61*
N#Cc1ccc(/C=C/C(=O)c2ccccc2)cc1,47*,11%,-20%,11%,5,20*
COc1ccc(CN2C(=O)C(CC(=O)NCCc3ccccn3)CC(C(=O)N(C(C)C)C(C)C)=C2C)cc1 (stereo not given),.,.,.,.,-3,.
SMILES,Shiga inhibitor,Pf growth 48h,Pf growth 96h,HCV inh,HCMV antiviral,Cycloheximide cs
O=C(Oc1cccc(/C=N/Nc2nc(N3CCOCC3)nc(N3CCOCC3)n2)c1)c1ccco1,-2,5%,35%,1.1µM*,125,-4
O=C(Cn1cc2c(n1)CCCC2)Nc1cc(-c2cccc(Cl)c2)no1,44*,?,23%,1%,3,28*
Cc1ccsc1/C=C(\C#N)C(=O)NCc1cccnc1,-11,11%,39%,7%,8,-1
CC(NS(=O)(=O)c1ccc2ccccc2c1)c1ccccn1 (stereo not given),.,.,.,3%,-15,.
Cc1ccc(C2(c3noc(CN(C)Cc4cnn(C)c4)n3)CCCC2)cc1,2,11%,12µM*,?,-23,-1
CC(=O)c1cccc(NC(=S)NCCC2=CCCCC2)c1,47*,-5%,132%,11µM*,?,33*
O=C(COc1ccccc1Cl)NCc1ccccc1,54*,24%,?,-18%,69,31*
CCOC(=O)c1c(C)[nH]c(C(=O)OCC(O)=C(C#N)c2nc3ccccc3[nH]2)c1C,.,.,.,-14%,17,.
CCN1C(=O)C(c2nnnn2-c2c(C)cccc2C)N(CCc2ccccc2)C1=O (stereo not given),.,.,.,.,-8,.
Cc1ccc(C2c3[nH]c4ccccc4c3CCN2C(=O)CCC2CCCC2)cc1 (stereo not given),.,.,.,.,-93*,.
CCOc1ccc(NC(=O)c2ccc3c(c2)CCN3S(=O)(=O)c2ccc(Cl)cc2)cc1,.,.,.,.,-14,.
CC1CCCCN1C(=S)NC(=O)c1cc(Br)ccc1Cl (stereo not given),.,?,13µM*,6%,-24,.
CC(CNC(=O)c1ccc(CSc2nc3ccncc3n2Cc2cccc(F)c2)cc1)c1ccccc1 (stereo not given),.,.,.,.,-70*,.
COCCCNc1nc2nonc2nc1N1C[C@H]2CC[C@H]1C2,-2,-17%,?,-3%,-15,2
CC(=O)N1c2ccc(S(=O)(=O)N3CCCC(C(=O)NC4CCCC(C)C4C)C3)cc2CC1C (stereo not given),-17,?,-21%,?,?,1
COc1ccc(C)cc1-n1nnc(S(=O)(=O)c2ccc(C)cc2)c1C,.,.,.,.,-24,.
COC1C(CO)OC(n2c3c(Cl)cccc3c3c4c(c5c6cccc(Cl)c6[nH]c5c32)C(=O)NC4=O)C(O)C1O (stereo not given),.,.,.,?,-98*,.
Nc1ccc(S(=O)(=O)O)cn1,-11,13%,65%,?,-69*!,-2
COc1cc(/C=C/c2nc(C#N)c(N3CCC(C)CC3)o2)cc(OC)c1OC,.,.,.,.,11,.
c1ccc(-c2noc(-c3cccc4ccccc34)n2)cc1,50*,243%,344%,0%,19,54*
COc1cccc(Nc2nnc(SCc3nc4ccccc4s3)s2)c1,109*,146%,64%,-5%,145,65*
CC(=O)c1ccc(-c2ccc(C(=O)Nc3nc(-c4ccccn4)cs3)o2)cc1,.,.,.,2.5µM*,84,.
CCCCN(C)CCCNC(=O)CCn1nc(-c2ccccc2)ccc1=O,3,1%,0.12µM*,9%,22,1
COc1cc(OC)c(OC)cc1CN1CCc2nc(Nc3ccc4c(c3)OCCO4)ncc2C1,.,.,.,.,-25,.
